Source: PubChem BioAssay (National Center for Advancing Translational Sciences (NCATS))
Pf growth 96h – P. falciparum growth inhibition at 96 hour, primary screen for plastid delayed-death inhibitors. P. falciparum luciferase reporter growth, 96 h. Potency, µM (series often up to 28.7 µM), hits mostly inhibitors. 320,000 compounds, 6.9% hits. AID 504834
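Delayed-death screen, second-generation endpoint: infected erythrocytes, 2% hematocrit, 0.05% parasitemia final; 96 hours at 37 C, 5% CO2; luciferase detection reagent; luminescence decrease equals reduced growth.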
Shiga inhibitor – Shiga toxin inhibition; AID 2315; 290,000 compounds, 9.2% hits; inhibition, % at 38.7 µM; Vero cells, Shiga toxin protein synthesis inhibition reporter; in the data active = inhibition mostly above about 28%, no sharp cut-off; inactive = mostly below about 43%
CHX counter – affects cycloheximide protein synthesis inhibition readout, counter-screen; 300,000 compounds, 12% hits; AID 2314; cell reporter, cycloheximide protein synthesis inhibition counterscreen; max response, %; in the data active = max response mostly above about 13%, no sharp cut-off; inactive = mostly below about 14%; note: read at 38.3 µM for the half of the compounds with a filed dose
Pf growth 48h – P. falciparum growth inhibition at 48 hours (one generation); P. falciparum luciferase growth in erythrocytes, 48 h; 310,000 compounds, 5.9% hits; Potency, µM (titrated, usually from 28.7 µM), most hits filed as inhibitors
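Parasite viability was followed by luminescence of a genomically integrated firefly luciferase. Cultures held 0.1% parasitemia at 2% hematocrit (final), incubated under 5% CO2 at 37 C.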
FBPA Giardia inh – inhibitors of Giardia lamblia fructose-1,6-bisphosphate aldolase | A8B2U2 | Potency, µM (series often up to 59.6 µM), actives largely listed as inhibitors | purified Giardia FBPA | AID 2451 | 290,000 compounds, 0.71% hits; note: nearly all actives have a fitted effect of over 55% in size
Target sequence (A8B2U2 whole entry, looked up): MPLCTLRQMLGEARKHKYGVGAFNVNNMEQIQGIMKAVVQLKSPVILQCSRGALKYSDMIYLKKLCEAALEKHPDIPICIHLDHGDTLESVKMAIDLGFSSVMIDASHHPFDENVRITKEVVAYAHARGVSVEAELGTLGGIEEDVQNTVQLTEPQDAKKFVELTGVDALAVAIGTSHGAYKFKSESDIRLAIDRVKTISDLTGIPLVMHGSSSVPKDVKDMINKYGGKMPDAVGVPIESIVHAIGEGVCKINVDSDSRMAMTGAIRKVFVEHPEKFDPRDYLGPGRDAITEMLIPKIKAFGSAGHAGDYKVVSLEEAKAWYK
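40 nM FBPA preincubated 10 min at RT with compound (up to 57.5 uM final), then substrate plus GAPDH/TPI/NAD/arsenate coupling and diaphorase/resazurin added. Fluorescence read after 20 min at RT, 525/598 nm.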
NS1 function inh – influenza NS1 inhibition; 270,000 compounds, 0.4% hits; Potency, µM (series often up to 46.1 µM); AID 2326; calls by dose curve; note: actives are rising curves; nearly all actives have a fitted effect of over 50% in size
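S. cerevisiae expressing influenza A NS1, grown in glucose, washed, then diluted 1:100 into pH 6.0 -URA galactose medium with 23 nl compound. Growth recovery read as OD600; NS1-free strain serves as control.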
A number is an active result; i = inactive; ? = inconclusive; nt = no result shown; [ ] = remark or other dose. Rows were chosen to be rich in hits. Some 21% of all compounds tested hit in one or more screens of this group. Unless noted, calls come from the whole dose curve; as a rule, active = well fitted curve in the direction sought with a large enough effect; inconclusive = small, poorly fitted or top-dose-only effect, or another doubt; inactive = no such curve, though single readings can be large; an effect the other way counts as inactive or inconclusive.

SMILES	Pf growth 96h	Shiga inhibitor	CHX counter	Pf growth 48h	FBPA Giardia inh	NS1 function inh
COc1ccccc1CNC(=O)c1cc(-c2ccccc2C)nn1CC1CC(c2cccnc2)=NO1 (stereo not given)	4.65µM	nt	nt	?	nt	nt
COC(=O)NC(CC(C)=O)c1cccc(C)c1 (stereo not given)	nt	nt	nt	nt	i[12.9 µM]	nt
Cc1ccc(SCN2CCCCC2)cc1 (tested in a mixture with another compound)	nt	nt	nt	nt	nt	i
COc1ccnc(Oc2ccc(F)cc2)c1C(=O)N/C=N/OCc1c(Cl)cccc1Cl	?	i	i	12µM	i	i
CCOC(=O)c1[nH]c2ccccc2c1NC(=O)CC	i	i	i	nt	i	i
C=C/C(=C/C(=O)C[C@H](C)C[C@@H](C)CC[C@H](O)[C@H](C)C(=O)C[C@@H](O)[C@H](C)[C@@H](C)OC(=O)C[C@@H](O)C1=C(C)C(=O)OC1=O)CC	nt	i	i	nt	i[12.9 µM]	nt
O=C(N/N=C\c1ccc(S(=O)(=O)O)o1)c1ccc2c(c1)OCO2	?	i	i	i	i	i
COC1CCN(C(=O)C2CCC(=O)N(C3CCCCCC3)C2)CC1 (stereo not given)	i	52	36	i	nt	i
O=C(Nc1ccc(NC(=O)c2ccccc2F)cn1)c1ccco1	i	i	18	i	i	i
CCCn1c(C)cc(C(=O)CN2C(=O)c3cccc(N)c3C2=O)c1C	nt	i	17	i	i	i
CCCCCCCCCCCCCCCCOCC(CO)OC (stereo not given)	nt	nt	nt	nt	i	nt
C/C(=N\Nc1cccc2ccccc12)c1c(O)n(Cc2ccccc2)c(=O)[nH]c1=O	?	i	i	15µM	?	i
C/C(=N\NC(=O)c1cccc(F)c1)c1cccc(NC(=O)c2ccc(F)cc2)c1	i	26	35	i	i	i
COC(=O)CCC(=O)OC1(C)C(=O)C=C2C=C(C3CC3)N(CC3CC3)C=C2C1=O (stereo not given)	4.1µM	i	i	10µM	?	i
COCCn1c(=O)c(-c2ccc(Cl)cc2)nc2cnc(Oc3ccc(OC)cc3)nc21	nt	nt	nt	nt	i	nt
COCCn1c(=O)[nH]c2cc(C(=O)N3CCN(c4ccc(OC)cc4)CC3)ccc2c1=O	i	i	i	i	i	i
COc1ccc(NC(=O)c2cc(-c3ccncc3)nc3ccc(Br)cc23)cc1OC	i	i	i	13µM	i	i
CCNC(=S)N1CCN(c2cccc(C(F)(F)F)c2)CC1	i	i	i	i	i	i
Cc1ccccc1Oc1nc2c(C)cccn2c(=O)c1/C=C(\C#N)C(=O)NC1CCS(=O)(=O)C1 (stereo not given)	12µM	i	i	5.9µM	i	i
O=C(CCn1c(=O)oc2ccccc21)Nc1cccc(Br)c1	?	i	i	i	i	i
COc1ccc(NC(=O)Cc2coc3ccc4ccccc4c23)cc1S(=O)(=O)N1CCOCC1	?	i	i	i	i	i
COc1cc(OC)c2ccc(=O)oc2c1C(CCN1CCCCC1)c1ccc(N(C)C)cc1 (stereo not given)	?	i	i	?	i	i
COc1ccc(OC)c(-n2c(=S)[nH]c3cc(C(=O)N4CCN(c5ccccc5)CC4)ccc3c2=O)c1	?	i	i	?	i	nt
COCCn1c(-c2ccccc2)nc2ccccc21	i	96	66	i	i	?
Cc1ccc(C)c(Cc2c(C)nc3c(C(=O)NCc4ccc5c(c4)OCO5)cnn3c2C)c1	10µM	i	i	nt	i	i
SMILES	Pf growth 96h	Shiga inhibitor	CHX counter	Pf growth 48h	FBPA Giardia inh	NS1 function inh
O=C(N/N=C\c1ccc2c(c1)OCO2)c1ccco1	i	59.3	28.5	i	i	i
COc1ccccc1-c1noc(-c2ccccc2C(=O)NCC2CCCO2)n1 (stereo not given)	i	i	16	i	i	i
O=C1c2ccccc2C(=O)N1CCCC[C@]12Cc3ccccc3C(O1)c1c(c3ccccc3oc1=O)O2	?	i	i	?	i[12.9 µM]	i
CC1Oc2ccccc2N(CC(=O)Nc2ccc(F)cc2)C1=O (stereo not given)	i	i	i	i	i	i
O=C(NC1CCN(C(=O)c2cccc([N+](=O)[O-])c2)CC1)c1ccccc1	i	i	i	i	i	i
CCN(CC(=O)NCc1cccs1)C(=O)/C=C/c1cc(Br)ccc1OC(F)F	10µM	nt	nt	?	nt	nt
Cc1cc(NC(=O)c2cccs2)ncc1NC(=O)c1cccc(F)c1	5.2µM	66	42	i	i	i
Cc1cc(NC(=O)C(C)C)ncc1NC(=O)Cc1ccccc1	i	i	i	i	i	i
CC(C)CCOP(=O)(c1ccc(N(C)C)cc1)C(O)c1c(Cl)cccc1Cl (stereo not given)	12µM	i	i	10µM	i	i
O=C(N/N=C/c1ccc(OC(=O)c2cccc(F)c2)cc1)c1cccnc1	i	i	i	i	i	i
COc1cccc(-c2nc(CS(=O)(=O)CC(=O)N3CCOCC3)c(C)o2)c1	i	i	i	i	i	i
COc1cc([C@@H]2c3cc4c(cc3[C@H](O)[C@H]3COC(=O)[C@H]23)OCO4)cc(OC)c1OC	1.07µM	i	i	14.7µM	i	i
COc1ccc(-c2cc(C(=O)Nc3cccnc3)c3ccccc3n2)cc1OC	i	i	i	?	nt	i
CCC(=NCc1cccnc1)c1c(O)n(Cc2ccccc2)c(=O)[nH]c1=O	?	i	i	i	i	i
CC(C)Oc1ccc(C2CC(=O)N(C)C2=O)cc1 (stereo not given)	i	i	i	i	i	i
O=C(O)c1sc2cccc(Cl)c2c1Cl	1.31µM	i	15.8	?	i	i
COc1ccc(C(=O)N=c2sccn2C)cc1	i	71	33	i	i	nt
Cc1ccn2c(NCc3ccc4c(c3)OCO4)c(-c3ccc(O)cc3)nc2c1	?	i	i	nt	i	i
c1cncc(-c2cc(-n3ccnc3)ncn2)c1	nt	nt	nt	nt	i	nt
O=C(CS(=O)(=O)c1cn(Cc2ccccc2Cl)c2ccccc12)N1CCOCC1	i	i	i	i	i	i
CN(C)c1nc(-c2ccccc2C(F)(F)F)nc2ccccc12	nt	nt	nt	nt	i	nt
Cc1ccc(C)n1-c1ccc2c(c1)COC2=O	i	i	i	?	i	i
N#Cc1c(-c2ccco2)c2c([nH]c1=S)CCCC2	10µM	i	i	i	?	?
CCOCCCNCc1cc(Br)ccc1OCc1ccccc1	?	i	i	10µM	i	i
CCC(=O)c1ccc(N2CCN(C(=O)c3cccs3)CC2)c(F)c1	?	i	21.3	i	i	i
SMILES	Pf growth 96h	Shiga inhibitor	CHX counter	Pf growth 48h	FBPA Giardia inh	NS1 function inh
O=NN1CCN(c2ccncc2S(=O)(=O)N2CCCCC2)CC1	i	i	i	i	i	i
COc1cc(O)c(C(CCN2CCOCC2)c2cc(OC)c(OC)c(OC)c2)c(OC)c1 (stereo not given)	?	i	i	?	i	i
O=C(Oc1ccccc1OC(=O)N1CCOCC1)N1CCOCC1	i	i	i	i	i	i
Cc1ccccc1NC(=O)c1onc2c1CCCC2	i	123	49	i	i	i
COCCCN1C(=O)c2[nH]nc(-c3ccccc3O)c2C1c1ccc(Cl)cc1 (stereo not given)	?	i	i	?	i	nt
Cn1ccsc1=NC(=O)c1ccccc1F	?	i	i	i	i	nt
O=C(NCC1CCCO1)c1cc(-c2ccccc2F)no1 (stereo not given)	i	91	29	i	nt	i
CCOC(=O)N1CCN(C(=O)c2cc(-c3ccncc3)nc3ccccc23)CC1	i	nt	nt	i	nt	nt
CC(=O)NC1(C(=O)O)CCCC1	i	i	i	i	i	i
COc1cccc(CN2CCN(C(=O)C3CCC(=O)N(C4CCCC4)C3)CC2)c1 (stereo not given)	i	i	i	?	nt	i
